# Assay outcomes: PubChem BioAssay, Broad Institute
# HSF1 activator = increases HSF-1 driven luciferase reporter signal. NIH3T3-HGL HSF-1 luciferase reporter, MG132, 8 h; 100% = twice DMSO control signal. activation, % at 9 µM. 1.7% of 300,000 active. AID 504408;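 active = mean replicate activation of at least 50% with a set share of replicates each reaching 50%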;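 also: 0% = median of the neutral control wells and 100% = twice that signal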
# esBAF inh = SWI/SNF esBAF complex inhibition; mouse ES cells, Bmi1-luciferase knock-in reporter, 24 h; 100% = twice the neutral-well signal; reporter increase, % at 12.5 µM; 2% of 350,000 active; AID 602393; in the data active = activation above about 40%;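 also: 0% = median of the plate's neutral control wells and 100% = double that signal; a rise in the Bmi1 reporter signal indicates esBAF inhibition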
# HSF1 inh = HSF1 inhibition; 0.77% of 300,000 active; activity change, negative = inhibition, % at 7.5 µM (by protocol); NIH3T3-HGL HSE-luciferase, MG132-induced, luminescence 8 h; stronger effect = lower value;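 active = more than half of replicate wells show activity change below -50%, luminescence cut by over half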;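 also: luciferase reports HSF-1 transcriptional activity via heat shock element; 0% = median of DMSO wells and -100% = zero luminescence signal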
# Vif inh = blocks HIV Vif function | 0.35% of 340,000 active | inhibition, % at 7.49 µM | HEK293T cells, Vif self-association by quenched fluorescence, imaging, 24 h; in the data active = inhibition above about 50%, passing the limit was not always enough
# The depositor's hits bear a star; ? = inconclusive; . = not tested or not shown. Hits are enriched below; roughly 3.4% of the tested compounds scored in any of these assays.
SMILES,HSF1 activator,esBAF inh,HSF1 inh,Vif inh
COc1ccc(-c2csc(-n3ncc(-c4cccs4)c3N)n2)cc1,4,2,0,18
CCc1ccc(-c2cn3c(n2)SCC3)cc1,51*,29,20,.
Cc1cc(Cl)ccc1OCC(=O)Nc1ccncc1,-69,6,-59*,-8
O=c1c2cc(N3CCOCC3)ccc2[nH]c(=S)n1Cc1ccccc1Cl,-11,.,-15,-9
O=[N+]([O-])c1cccc(-c2nnc(-c3ccccc3)o2)c1,-84,.,-78*,17
Cc1cc([N+](=O)[O-])ccc1NC(=O)CCC(=O)N1CCCCC1,-80,-5,-77*,-10
Cc1cc(N2CCN(C(=O)c3ccco3)CC2)n2ncnc2n1,0,.,-7,3
COc1cccc2sc3ccc(C#Cc4ccc(N)cc4)cc3c(=O)c12,-4,61*,6,6
N#Cc1nc(-c2ccccc2)oc1NCc1ccco1,0,-30,6,.
CCC(c1nnnn1CCc1ccccc1)N(Cc1ccco1)Cc1cc2cccc(C)c2[nH]c1=O (centres undefined),90*,1,68,-4
O=C(NC1CCCCC1)c1ccc(-c2cn[nH]c2)c2ccoc12,.,53*,.,9
Cc1ccc(NC(=O)c2cc3ccccc3oc2=N)cc1,-33,-81,-21,-6
O=C(c1ccccc1Sc1ccc([N+](=O)[O-])cc1Cl)N1CCOCC1,26,.,13,-1
CO[C@@H]1CN(C)C(=O)c2cc(NC(=O)Nc3ccccc3)ccc2OC[C@@H](C)NC[C@@H]1C,.,3,.,.
O=C(CSc1nc2cc(Cl)ccc2s1)Nc1cccc(S(=O)(=O)N2CCOCC2)c1,-63,.,-54*,-9
N/C(=N\OC(=O)COc1cc(Cl)c(Cl)cc1Cl)c1ccccn1,93*,.,40,0
COCCCC1CCN(C(=O)c2cc(COc3cc(C)ccc3C)on2)CC1,54*,104*,25,0
O=C(c1ccccc1)N1C[C@H]2[C@@H](c3ccccc31)[C@@H](CO)N2S(=O)(=O)c1ccccc1,.,-1,.,.
Cc1ccc(S(=O)(=O)NC(=O)Nc2ccc(C)cn2)cc1,69*,29,25,21
C[C@H]1CN([C@@H](C)CO)C(=O)c2cccc(NS(=O)(=O)c3ccc(F)cc3)c2O[C@H]1CN(C)S(C)(=O)=O,.,-1,.,.
Cc1c(C)c2cc(Cl)c(OCC(=O)Nc3ccccn3)cc2oc1=O,.,11,.,1
CNC(=O)C[C@@H]1CC[C@@H]2[C@@H](COc3ccc(NC(=O)Nc4cccc(Cl)c4)cc3C(=O)N2C)O1,.,4,.,.
COc1ccccc1C#Cc1cnc2c(c1)C(=O)N([C@H](C)CO)C[C@H](C)[C@H](CN(C)C)O2,.,5,.,.
O=C1/C(=C/c2ccco2)CCC1C1CCCC1 (centres undefined),61*,17,42,-11
Cc1noc(C)c1NC(=O)N[C@H]1C=C[C@H](CC(=O)N2CCN(C)CC2)O[C@@H]1CO,.,-2,.,.
SMILES,HSF1 activator,esBAF inh,HSF1 inh,Vif inh
CCc1nc2c(sc3nc4c(cc32)COC(C)(C)C4)c(=O)n1CCN(CC)CC,8,-3,1,-3
C[C@@H]1CN([C@@H](C)CO)C(=O)c2cc(NS(=O)(=O)c3cn(C)cn3)ccc2O[C@@H](C)CCCCO[C@@H]1CN(C)S(=O)(=O)c1ccccc1,.,-1,.,.
CN(C)CC/C=C1/c2ccccc2CS(=O)(=O)c2ccccc21,2,8,-5,85*
Cc1ccnc(NCc2cc(C)ccc2O)c1,28,56*,14,-2
O=C(Nc1ccccc1N1CCOCC1)c1ccc2ccccc2c1,5,55*,7,-9
COc1cccc(C(=O)Nc2ccc3c(c2)C(=O)N(C)C[C@H](OC)[C@H](C)CN(CC2CC2)[C@H](C)CO3)c1,.,4,.,.
Clc1ccc(-c2nc(C3CCCCC3)no2)cc1,46,76*,28,15
COc1ccc(S(=O)(=O)N(C)C[C@H]2Oc3ccc(NC(=O)Nc4cccc5ccccc45)cc3C(=O)N([C@@H](C)CO)C[C@H]2C)cc1,.,5,.,.
Cc1cc(Nc2ccc(F)c(F)c2)nc(-c2ccccc2O)n1,1,2,8,-5
Cc1ccccc1C(=O)Nc1ccc(N2CCOCC2)nc1,11,23,13,53*
O=C(Nc1nc(-c2ccc(F)c(F)c2)cs1)C1=COCCO1,.,53*,.,-6
FC(F)Oc1ccc(NC(=S)NC2CCCCCCC2)cc1,25,47*,13,-4
Cc1cc(OCc2nc(-c3cccs3)no2)cc(C)c1Cl,17,13,18,13
C[C@@H]1CN([C@@H](C)CO)C(=O)c2cccc(NC(=O)C3CC3)c2O[C@H]1CN(C)S(C)(=O)=O,.,-1,.,.
COc1ccccc1-c1nnc(NC(=O)C(C)SC2=NCCS2)s1 (centres undefined),-10,1,1,-5
O=C1CC(c2nc3ccccc3[nH]2)CN1c1ccccc1 (centres undefined),26,-6,-5,28
Cc1nc([N+](=O)[O-])c(Br)n1CC(=O)c1cccc([N+](=O)[O-])c1,102*,.,75,1
CNC[C@H]1Oc2c(NC(=O)c3cc(C)nn3C)cccc2C(=O)N([C@H](C)CO)C[C@@H]1C,.,-2,.,.
COC(=O)C[C@H]1CC[C@H]2[C@H](COc3ccc(NC(=O)Nc4cccc(C#N)c4)cc3C(=O)N2C)O1,.,0,.,.
Cc1c(-c2nc(N)nc(Nc3ccc(F)cc3)n2)oc2ccccc12,44,62*,23,-3
COc1ccc(S(=O)(=O)N(C)C[C@H]2OCCCC[C@H](C)Oc3ccc(NC(=O)Nc4ccc5c(c4)OCO5)cc3C(=O)N([C@H](C)CO)C[C@H]2C)cc1,.,2,.,.
CNC[C@H]1Oc2ncc(Br)cc2C(=O)N([C@@H](C)CO)C[C@H]1C,.,-4,.,.
CN(C)C(=O)C[C@H]1C[C@H]2c3cc(NC(=O)c4ccc5c(c4)OCO5)ccc3O[C@H]2[C@H](CO)O1,.,9,.,.
CNC[C@@H]1OCCCC[C@@H](C)Oc2ccc(NC(=O)NC3CCCCC3)cc2C(=O)N([C@H](C)CO)C[C@@H]1C,.,0,.,.
CCCCCCc1ccc(-c2ncc(N)cn2)cc1,51*,40,28,19
CO[C@H]1CN(C)C(=O)c2ccc(NC(=O)c3ccc(F)cc3)cc2OC[C@@H](C)N(C)C[C@H]1C,.,2,.,.
COc1ccccc1NC(=O)CN1CCN(CC(=O)Nc2ccc(F)cc2F)CC1,69*,?,24,-6
Cc1cc(=O)oc2cc(NC(=O)c3ccccc3C(=O)O)ccc12,46,-5,19,-4
CCc1cc2c(=O)c(-c3ccc4c(c3)OCCO4)coc2cc1OS(C)(=O)=O,56*,26,28,-12
